Results on eight compounds are retold here after PubChem BioAssay (Tox21).

Where “and” joins values, the source holds several entries; their conditions need not be identical. Equal entries are not always repeated. Records with an inconclusive call do not appear. Calls of active or inactive are those of the source. Unless noted, calls follow the shape of the full dose curve.

Assay [1] is described as follows: Nuclear factor erythroid 2-related factor 2/antioxidant responsive element (Nrf2/ARE) small molecule agonists: luciferase reporter gene qHTS assay in human keratinocytes (AID 1919969). Also: nearly all actives have a fitted effect of over 35% in size. Also: potency is read from the fitted curve at half-maximal effect. Background: Reporter assays use an easily measured gene product as a stand-in for the process of interest.
The target in assay [2] is Gonadotropin-releasing hormone receptor (Homo sapiens) (UniProt P30968). Description: Human gonadotropin-releasing hormone receptor (GnRHR) small molecule agonists, calcium flux assay in GnRHR-HEK293 cells (AID 1920063). Also: nearly all actives have a fitted effect of over 35% in size. A digest of the protocol: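 Cells: HEK293 stably expressing human GnRHR. Steps: overnight (18 h) culture, 1 h calcium dye loading at 37 C, compound addition, kinetic fluorescence read at 480/540 nm. Each compound tested at 15 concentrations in triplicate.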
(In general: A change in cytosolic calcium serves as a functional read-out for many receptors and channels.)

Assay [3] deals with KiSS-1 receptor (Homo sapiens) (UniProt Q969F8). The assay can be described thus: Human kisspeptin (KISS1R) small molecule agonists, calcium flux assay in KISS1R-HEK293 cells (AID 1920064; active = well fitted activation curve with a large enough effect in the repeat runs). An outline of the steps: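 Cells plated and incubated 18 h; dye added, 1 h at 37 C; compounds in DMSO pinned in; signal read at 480/540 nm every second for 3 min. Each compound tested at 15 concentrations in triplicate.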

A short description of assay [4]: p53 small molecule agonists, cell-based qHTS assay with human liver microsomes (AID 1963577). A digest of the protocol: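 Cells carrying a p53-responsive bla reporter were rested 5 h (37 C, 5% CO2) before compound transfer. Human liver microsomes plus NADPH, 0.5 mg/mL final apiece, supplied metabolism during the 16 h 37 C exposure.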
On the technique in general: qHTS replaces the single test concentration by a dilution series.

Assay [5] in a line: p53 small molecule agonists, cell-based qHTS assay with rat liver microsomes (AID 1963578). A digest of the protocol: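 Fluorescence from a beta-lactamase reporter under a p53 response element was measured after cells had been incubated 16 h at 37 C with test compound and rat liver microsomes plus NADPH (0.5 mg/mL final each).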
Assay [6] can be described thus: p53 small molecule agonists, cell-based qHTS assay with human liver microsomes: qHTS cell viability counter screen (AID 1963579). Also: nearly all actives have a fitted effect of over 45% in size. Also: potency is read from the fitted curve at half-maximal effect. An outline of the steps:
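Seed p53RE-bla cells at 4,000 per well; incubate 5 h at 37 C; add compound, human liver microsomes and NADPH; incubate 16 h at 37 C; add CellTiter-Glo; after 30 min at room temperature, read luminescence.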

Assay [7] is described as follows: p53 small molecule agonists, cell-based qHTS assay with rat liver microsomes: qHTS cell viability counter screen (AID 1963580). Also: nearly all actives have a fitted effect of over 45% in size. An outline of the steps:
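p53RE-bla HCT-116 cells (4,000/well) rested 5 h at 37 C, then given Tox21 compounds in DMSO with rat liver microsomes (0.5 mg/mL final) plus NADPH (0.5 mg/mL final) for 16 h at 37 C. Viability read by CellTiter-Glo luminescence after 30 min at room temperature.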

A short description of assay [8]: p53 small molecule agonists, cell-based qHTS assay: qHTS cell viability counter screen (AID 1963581). Also: nearly all actives have a fitted effect of over 45% in size. An outline of the steps:
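Cells: HCT-116 with p53 response element-driven beta-lactamase. Treatment: 16 h, 37 C, compounds in DMSO. Read: CellTiter-Glo luminescence after 30 min RT.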

Assay [9] can be described thus: p53 small molecule agonists, cell-based qHTS assay (AID 1963582; active = well fitted activation curve with a large enough effect in the signal ratio in the repeat runs, not every such curve was filed as active; the % refers to the signal ratio). An outline of the steps:
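Quantitative HTS in p53RE-bla cells: after a 5 h settling period, compounds delivered in DMSO were left on cells for 16 h at 37 C, and reporter induction was measured as fluorescence following 2 h substrate loading.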

The target in assay [10] is 5-hydroxytryptamine receptor 2A (Homo sapiens) (UniProt P28223). Description: 5-hydroxytryptamine receptor 2A (HTR2A) small molecule antagonists, cell-based qHTS assay (AID 1963586). Also: nearly all actives have a fitted effect of over 45% in size. A digest of the protocol:
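Antagonist-mode intracellular calcium assay: DOI (4 nM) added after 5 min compound pre-incubation at room temperature to dye-loaded HTR2A-CHO cells. Fluorescence followed for 3 min, sampled every second.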

The target is the same in assay [11]. The assay can be described thus: 5-hydroxytryptamine receptor 2A (HTR2A) small molecule agonists, cell-based qHTS assay (AID 1963587). Also: nearly all actives have a fitted effect of over 30% in size. Also: potency is read from the fitted curve at half-maximal effect. A digest of the protocol:
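HTR2A-CHO cells, plated 18 h at 37 C/5% CO2, dye-loaded 1 h at 37 C; compounds in DMSO added by pin tool (agonist mode). Intracellular calcium flux read as kinetic fluorescence on FDSS over 2 min at 1 s intervals.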

Assay [12] concerns the target Muscarinic acetylcholine receptor M1 (Homo sapiens) (UniProt P11229). The assay can be described thus: Cholinergic receptor muscarinic 1 (CHRM1) small molecule antagonists, cell-based qHTS assay (AID 1963588). Also: nearly all actives have a fitted effect of over 40% in size. A digest of the protocol:
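CHRM1-CHO calcium-flux assay, antagonist mode. Cells were seeded 18 h, dye-loaded 1 h at 37 C and given compound for 5 min at RT, then acetylcholine was added at 50nM. FDSS fluorescence was read 3 min; 15 concentrations, three runs.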

Assay [13] has the same target. The assay can be described thus: Cholinergic receptor muscarinic 1 (CHRM1) small molecule agonists, cell-based qHTS assay (AID 1963589). Also: nearly all actives have a fitted effect of over 35% in size. A digest of the protocol: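 Agonist-mode qHTS in CHO cells stably carrying human muscarinic M1. Intracellular calcium is tracked by fluorescence every second after compound transfer; each compound runs at 15 concentrations in three independent runs.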

Assay [14] in a line: cAMP Responsive Elements (CRE) small molecule agonists, cell-based qHTS assay (AID 1963590). A digest of the protocol:
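Agonist mode qHTS in CRE-bla HEK 293T cells: compounds dosed from DMSO for 3 h at 37 C/5% CO2, followed by LiveBLAzer B/G FRET substrate for 2 h at room temperature.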

Assay [15] can be described thus: cAMP Responsive Elements (CRE) small molecule antagonists, cell-based qHTS assay (AID 1963591; active = well fitted inhibition curve with a large enough effect in the signal ratio in the repeat runs, not every such curve was filed as active; the % refers to the signal ratio). An outline of the steps: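 Antagonist mode: test compounds are co-incubated with the adenylyl cyclase activator NKH477 (0.25 uM final) on CRE-bla HEK293T cells for 3 h at 37 °C, followed by LiveBLAzer substrate loading.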
Assay [16] addresses Beta-2 adrenergic receptor (Homo sapiens) (UniProt P07550). Description: Adrenergic beta2 receptor (ADRB2) small molecule antagonists, cell-based qHTS assay (AID 1963592). Also: series mostly up to about 92 µM; nearly all actives have a fitted effect of over 50% in size. An outline of the steps: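 Cells (CHO, stable ADRB2 overexpression) incubated 18-20hr at 37C; compounds added from DMSO; agonist mix (1nM isoproterenol, 100uM IBMX, 25uM Ro-20-1724) added; 0.5hr RT; d2-cAMP and anti-cAMP-cryptate added; 1hr RT; 665/615 nm read.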

The target is the same in assay [17]. Description: Adrenergic beta2 receptor (ADRB2) small molecule agonists, cell-based qHTS assay (AID 1963593).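 Also: CHO cells stably overexpressing human ADRB2.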 A digest of the protocol:
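CHO cells stably over-expressing ADRB2 were plated overnight at 37C, then dosed with compounds plus a stimulation mix containing 100uM IBMX and 25uM Ro-20-1724 for 0.5hr at room temperature. cAMP was measured by HTRF competition, 1hr.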

The target of assay [18] is D(2) dopamine receptor (Homo sapiens) (UniProt P14416). The assay can be described thus: Dopamine D2 receptor (DRD2) small molecule agonists, cell-based qHTS assay (AID 1963594). Also: nearly all actives have a fitted effect of over 35% in size. A digest of the protocol: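 HEK293 cells stably expressing DRD2 were cultured 24 h at 37 C, then given Ro20-1724 (0.1 mM final) and compounds for 10 min at room temperature. NKH477 (200nM) was then added for 30 min. cAMP was read by HTRF.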

Assay [19] has the same target. Description: Dopamine D2 receptor (DRD2) small molecule antagonists, cell-based qHTS assay (AID 1963595; active = well fitted inhibition curve with a large enough effect in the signal ratio in the repeat runs, with a control signal flat; the % refers to the signal ratio; also: potency is read from the fitted curve at half-maximal effect). A digest of the protocol:
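Antagonist mode in DRD2-HEK293 cells: after compound addition with 0.1 mM Ro20-1724, cells received quinpirole (12 nM) and NKH477 (200 nM) for 30 min at room temperature; HTRF cAMP read after 1 h detection.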

Assay [20] can be described thus: G protein-coupled receptor (GPCR) small molecule agonists, calcium flux assay: HEK293 wild type cell line counter screen (AID 1920065). A digest of the protocol: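 Counter-screen of the Tox21 10K library for non-specific calcium release: dye-loaded cells received compounds in DMSO and were monitored by kinetic fluorescence (480/540 nm, 3 min). Fifteen concentrations, run in triplicate.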

Sequence of D(2) dopamine receptor (Homo sapiens) (P14416 whole entry, looked up): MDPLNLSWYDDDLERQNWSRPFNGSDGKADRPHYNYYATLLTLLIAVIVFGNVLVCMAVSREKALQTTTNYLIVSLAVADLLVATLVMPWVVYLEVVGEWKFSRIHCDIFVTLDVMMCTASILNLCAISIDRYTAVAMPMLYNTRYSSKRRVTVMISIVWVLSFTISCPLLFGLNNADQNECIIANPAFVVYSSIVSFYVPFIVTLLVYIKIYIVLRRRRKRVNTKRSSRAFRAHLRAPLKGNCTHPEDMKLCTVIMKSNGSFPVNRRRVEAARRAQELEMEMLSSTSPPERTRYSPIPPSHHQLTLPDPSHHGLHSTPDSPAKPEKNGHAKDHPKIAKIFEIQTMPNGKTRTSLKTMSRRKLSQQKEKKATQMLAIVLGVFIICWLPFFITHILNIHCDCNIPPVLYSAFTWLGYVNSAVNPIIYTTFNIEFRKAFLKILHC
Sequence of Gonadotropin-releasing hormone receptor (Homo sapiens) (P30968 whole entry, looked up): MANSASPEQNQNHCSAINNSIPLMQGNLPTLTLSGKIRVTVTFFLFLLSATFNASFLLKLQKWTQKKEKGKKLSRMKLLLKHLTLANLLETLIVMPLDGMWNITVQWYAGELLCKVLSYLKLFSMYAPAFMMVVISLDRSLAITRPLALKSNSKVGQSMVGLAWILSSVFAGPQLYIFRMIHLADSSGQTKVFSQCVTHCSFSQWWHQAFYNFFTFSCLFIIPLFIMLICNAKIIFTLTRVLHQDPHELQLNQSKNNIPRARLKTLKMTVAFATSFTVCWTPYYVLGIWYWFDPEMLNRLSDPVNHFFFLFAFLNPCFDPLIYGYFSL
Sequence of 5-hydroxytryptamine receptor 2A (Homo sapiens) (P28223 whole entry, looked up): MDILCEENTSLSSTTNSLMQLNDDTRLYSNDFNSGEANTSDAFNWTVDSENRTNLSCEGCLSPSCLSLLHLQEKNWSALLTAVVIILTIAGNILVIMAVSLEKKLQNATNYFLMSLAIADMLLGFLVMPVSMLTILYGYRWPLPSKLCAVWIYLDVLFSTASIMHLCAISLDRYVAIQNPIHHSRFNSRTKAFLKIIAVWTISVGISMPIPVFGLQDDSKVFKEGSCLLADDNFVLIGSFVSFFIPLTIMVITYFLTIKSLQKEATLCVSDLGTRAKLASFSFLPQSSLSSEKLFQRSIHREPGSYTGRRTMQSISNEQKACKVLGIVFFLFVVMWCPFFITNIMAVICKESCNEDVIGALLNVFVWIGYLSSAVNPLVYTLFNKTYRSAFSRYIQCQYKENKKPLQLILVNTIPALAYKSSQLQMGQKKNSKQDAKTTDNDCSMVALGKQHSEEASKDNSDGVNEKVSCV
Sequence of Muscarinic acetylcholine receptor M1 (Homo sapiens) (P11229 whole entry, looked up): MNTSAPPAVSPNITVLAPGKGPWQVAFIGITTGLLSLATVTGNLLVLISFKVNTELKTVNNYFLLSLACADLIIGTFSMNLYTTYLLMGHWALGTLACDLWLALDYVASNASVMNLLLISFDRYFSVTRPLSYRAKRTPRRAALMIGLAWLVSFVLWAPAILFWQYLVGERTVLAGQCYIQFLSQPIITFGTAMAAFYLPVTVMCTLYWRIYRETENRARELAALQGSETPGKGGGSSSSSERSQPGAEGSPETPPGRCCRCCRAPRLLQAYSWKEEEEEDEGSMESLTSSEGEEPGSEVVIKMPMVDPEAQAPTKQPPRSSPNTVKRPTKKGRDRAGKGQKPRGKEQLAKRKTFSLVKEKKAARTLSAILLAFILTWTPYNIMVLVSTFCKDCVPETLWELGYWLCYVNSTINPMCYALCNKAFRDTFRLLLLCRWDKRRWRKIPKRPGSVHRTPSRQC
Sequence of Beta-2 adrenergic receptor (Homo sapiens) (P07550 whole entry, looked up): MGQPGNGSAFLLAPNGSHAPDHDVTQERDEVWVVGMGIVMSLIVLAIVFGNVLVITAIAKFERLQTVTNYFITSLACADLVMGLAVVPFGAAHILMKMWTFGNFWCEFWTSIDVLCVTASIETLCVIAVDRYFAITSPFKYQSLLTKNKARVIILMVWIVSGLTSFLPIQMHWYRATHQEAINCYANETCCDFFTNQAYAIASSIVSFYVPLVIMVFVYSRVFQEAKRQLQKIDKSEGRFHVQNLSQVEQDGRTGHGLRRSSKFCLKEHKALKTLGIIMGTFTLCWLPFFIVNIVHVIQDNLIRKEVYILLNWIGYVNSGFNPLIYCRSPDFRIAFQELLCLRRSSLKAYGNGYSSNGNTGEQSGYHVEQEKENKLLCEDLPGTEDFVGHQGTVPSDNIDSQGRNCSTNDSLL
Sequence of KiSS-1 receptor (Homo sapiens) (Q969F8 whole entry, looked up): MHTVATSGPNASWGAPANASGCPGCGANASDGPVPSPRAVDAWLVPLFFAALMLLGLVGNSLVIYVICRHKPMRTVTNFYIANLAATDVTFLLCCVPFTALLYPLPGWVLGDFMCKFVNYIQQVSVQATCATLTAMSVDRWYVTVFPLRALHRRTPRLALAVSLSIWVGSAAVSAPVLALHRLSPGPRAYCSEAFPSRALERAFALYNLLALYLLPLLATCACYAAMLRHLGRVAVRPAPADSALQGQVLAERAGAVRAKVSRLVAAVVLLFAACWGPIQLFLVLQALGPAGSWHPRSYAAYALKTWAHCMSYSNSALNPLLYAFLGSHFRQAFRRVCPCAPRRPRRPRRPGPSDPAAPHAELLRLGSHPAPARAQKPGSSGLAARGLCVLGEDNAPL

In the case of `ClC1=C(Cl)C2(Cl)C(CBr)CC1(Cl)C2(Cl)Cl` (centres undefined), the Potency entry in assay [1], in [2], in assay [3], in assay [4], in assay [5] and in assay [6] was “inactive” in each case. Moreover, the Potency entry in assay [7], in assay [8], in assay [9], in assay [10], in assay [11] and in assay [12] was “inactive” each time. Moreover, the Potency result in assay [13], in [14], in [15], in assay [16], in [17] and in [18] was “inactive” in each case. Besides, the Potency result in assay [19] is “inactive”.

On to `CS/C(C)=N/OC(=O)N(C)SN(C)C(=O)O/N=C(\C)SC`, for which the Potency in assay [1] is 68.6 µM (active). For the same compound, the Potency result in [2], in assay [3], in [20], in [6], in [7] and in assay [8] was “inactive” in each case. The Potency result in [9], in assay [10], in [13], in assay [14], in assay [15] and in [16] was “inactive” each time. The Potency entry in [17] and in assay [18] was “inactive” each time.

`O=S1(=O)OCC2C(CO1)C1(Cl)C(Cl)=C(Cl)C2(Cl)C1(Cl)Cl` (centres undefined): in assay [1], the Potency was 24.3 µM (active). The Potency result in [3], in [20], in assay [4], in assay [5], in assay [6] and in [7] was “inactive” in each case. Besides, the Potency entry in [8], in assay [10], in [11], in [12], in [13] and in assay [16] was “inactive” in each case. Also, the Potency result in [17] and in [19] was “inactive” each time.

`BrC(Br)C(Br)(Br)Br`: the Potency entry in assay [1], in [3], in assay [20], in assay [4], in assay [5] and in assay [6] was “inactive” throughout. The Potency entry in [7], in assay [12], in assay [16], in [18] and in assay [19] was “inactive” each time. Also, the Potency in assay [11] is 55.3 µM (active).

Turning to `ClC1=C(Cl)[C@]2(Cl)[C@@H]3[C@H]4C[C@H]([C@@H]5O[C@H]45)[C@@H]3[C@@]1(Cl)C2(Cl)Cl`, the Potency entry in assay [2], in assay [3], in assay [20], in [4], in assay [5] and in assay [6] was “inactive” throughout. The Potency entry in [7], in assay [8], in assay [9], in [18] and in [19] was “inactive” in each case.

For `CCCCC(O)(Cn1cncn1)c1ccc(Cl)cc1Cl` (centres undefined), the Potency entry in assay [1], in [3], in assay [20], in assay [4], in assay [5] and in assay [6] was “inactive” in each case. Also, the Potency entry in assay [10], in assay [12], in assay [13] and in [18] was “inactive” throughout.

On to `CCCCNC(=O)OCC#CI`, for which the Potency was 24.2 µM (active) and 24.3 µM (active) in assay [1]; 68.6 µM (active) in assay [19]. Also, the Potency result in assay [3], in assay [20], in assay [4], in assay [5], in assay [6] and in [7] was “inactive” each time. Moreover, the Potency entry in assay [8], in [10], in assay [12], in [13], in assay [16] and in [17] was “inactive” throughout. Moreover, the Potency result in assay [18] is “inactive”.

With `Oc1ccc(C2(c3ccc(O)cc3)CCCCC2)cc1`, the Potency entry in [1], in assay [3], in assay [20], in [4], in assay [5] and in assay [7] was “inactive” each time. The Potency entry in assay [10], in [11], in assay [12], in [14] and in assay [19] was “inactive” in each case. The Potency in [6] is 43.3 µM (active).
